In assay [1] the target is Glycogen synthase kinase-3 beta (Homo sapiens) (UniProt P49841). To be noted: at 1 µM.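 Note: reported values are mean percent inhibition of GSK3B.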
Assay [2] has as its target Homeodomain-interacting protein kinase 1 (Homo sapiens) (UniProt Q86Z02). To be noted: at 0.1 µM.
The target is the same in assay [3]. The note with it: at 1 µM.
Assay [4] has as its target T1, Homeodomain-interacting protein kinase 4 (Homo sapiens) (UniProt Q8NE63).
T1 sequence (whole entry): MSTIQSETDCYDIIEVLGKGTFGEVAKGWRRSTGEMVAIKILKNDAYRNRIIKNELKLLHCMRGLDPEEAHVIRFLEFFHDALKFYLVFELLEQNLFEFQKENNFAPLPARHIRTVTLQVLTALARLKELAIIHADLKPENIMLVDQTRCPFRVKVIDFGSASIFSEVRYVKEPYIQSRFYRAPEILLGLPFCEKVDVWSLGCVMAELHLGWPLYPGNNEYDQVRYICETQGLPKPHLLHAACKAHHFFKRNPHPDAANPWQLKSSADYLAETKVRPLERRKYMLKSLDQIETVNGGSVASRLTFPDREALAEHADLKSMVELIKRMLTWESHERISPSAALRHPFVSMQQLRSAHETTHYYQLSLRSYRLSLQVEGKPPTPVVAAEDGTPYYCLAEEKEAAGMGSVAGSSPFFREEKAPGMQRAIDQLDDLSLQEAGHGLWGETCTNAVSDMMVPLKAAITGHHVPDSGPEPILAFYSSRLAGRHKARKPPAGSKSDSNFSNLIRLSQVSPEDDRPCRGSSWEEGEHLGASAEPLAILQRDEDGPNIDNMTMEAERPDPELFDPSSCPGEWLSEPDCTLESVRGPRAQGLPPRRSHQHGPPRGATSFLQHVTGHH
The note with it: at 0.1 µM.

Assay [5] concerns the target T1, Homeodomain-interacting protein kinase 4 (Homo sapiens). The note with it: at 1 µM.
For assay [6], the target named is Mitogen-activated protein kinase 9 (Homo sapiens) (UniProt P45984). The note with it: at 0.1 µM.
Assay [7] shares this target. The note with it: at 1 µM.
The target of assay [8] is Mitogen-activated protein kinase 1 (Homo sapiens) (UniProt P28482). To be noted: at 0.1 µM.
The target is the same in assay [9]. The note with it: at 1 µM.
Assay [10] has as its target Mitogen-activated protein kinase 3 (Homo sapiens) (UniProt P27361). To be noted: at 0.1 µM.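 Note: each value is a mean inhibition figure.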

Mitogen-activated protein kinase 3 (Homo sapiens), sequence (P27361 whole entry): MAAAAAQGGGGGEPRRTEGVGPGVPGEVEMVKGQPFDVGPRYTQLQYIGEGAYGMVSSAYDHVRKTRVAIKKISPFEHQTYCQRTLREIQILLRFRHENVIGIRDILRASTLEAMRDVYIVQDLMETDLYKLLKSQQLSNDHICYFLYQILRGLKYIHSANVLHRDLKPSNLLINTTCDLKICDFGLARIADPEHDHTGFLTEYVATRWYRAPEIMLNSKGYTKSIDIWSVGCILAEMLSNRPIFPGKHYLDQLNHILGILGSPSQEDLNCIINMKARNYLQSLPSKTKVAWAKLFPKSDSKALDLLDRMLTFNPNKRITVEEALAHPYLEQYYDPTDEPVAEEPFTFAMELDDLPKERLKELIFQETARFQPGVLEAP
Homeodomain-interacting protein kinase 1 (Homo sapiens), sequence (Q86Z02 whole entry, looked up): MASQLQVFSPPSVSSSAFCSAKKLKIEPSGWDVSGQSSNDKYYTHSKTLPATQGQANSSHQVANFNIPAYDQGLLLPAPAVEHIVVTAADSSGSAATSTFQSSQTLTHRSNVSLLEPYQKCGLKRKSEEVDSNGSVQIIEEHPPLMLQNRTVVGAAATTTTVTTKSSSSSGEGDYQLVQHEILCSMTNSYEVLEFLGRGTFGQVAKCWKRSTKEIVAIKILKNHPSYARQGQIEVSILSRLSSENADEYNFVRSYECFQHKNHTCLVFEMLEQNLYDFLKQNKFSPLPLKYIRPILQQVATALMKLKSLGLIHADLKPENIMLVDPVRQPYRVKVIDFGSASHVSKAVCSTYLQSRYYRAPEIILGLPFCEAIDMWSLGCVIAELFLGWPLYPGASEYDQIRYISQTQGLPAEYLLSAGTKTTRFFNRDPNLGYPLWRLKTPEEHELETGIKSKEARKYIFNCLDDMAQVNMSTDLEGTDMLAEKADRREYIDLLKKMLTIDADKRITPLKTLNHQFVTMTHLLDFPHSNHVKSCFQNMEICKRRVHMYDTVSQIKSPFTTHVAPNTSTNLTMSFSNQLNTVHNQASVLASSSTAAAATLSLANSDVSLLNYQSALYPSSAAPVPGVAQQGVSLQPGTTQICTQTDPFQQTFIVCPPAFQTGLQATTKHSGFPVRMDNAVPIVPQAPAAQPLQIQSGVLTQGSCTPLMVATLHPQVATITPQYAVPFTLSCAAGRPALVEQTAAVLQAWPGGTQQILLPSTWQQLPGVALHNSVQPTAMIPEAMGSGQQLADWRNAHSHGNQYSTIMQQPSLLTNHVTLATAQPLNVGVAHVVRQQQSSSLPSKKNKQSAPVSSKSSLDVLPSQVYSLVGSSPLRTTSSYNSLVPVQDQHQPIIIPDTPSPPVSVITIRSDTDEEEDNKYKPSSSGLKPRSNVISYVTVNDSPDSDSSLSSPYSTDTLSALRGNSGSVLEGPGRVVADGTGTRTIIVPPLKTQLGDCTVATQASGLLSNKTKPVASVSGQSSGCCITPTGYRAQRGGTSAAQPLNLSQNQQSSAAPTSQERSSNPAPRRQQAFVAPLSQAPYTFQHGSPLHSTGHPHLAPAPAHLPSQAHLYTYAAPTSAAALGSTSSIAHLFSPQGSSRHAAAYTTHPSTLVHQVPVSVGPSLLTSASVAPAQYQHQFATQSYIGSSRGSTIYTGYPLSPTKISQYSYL
Mitogen-activated protein kinase 1 (Homo sapiens), sequence (P28482 whole entry): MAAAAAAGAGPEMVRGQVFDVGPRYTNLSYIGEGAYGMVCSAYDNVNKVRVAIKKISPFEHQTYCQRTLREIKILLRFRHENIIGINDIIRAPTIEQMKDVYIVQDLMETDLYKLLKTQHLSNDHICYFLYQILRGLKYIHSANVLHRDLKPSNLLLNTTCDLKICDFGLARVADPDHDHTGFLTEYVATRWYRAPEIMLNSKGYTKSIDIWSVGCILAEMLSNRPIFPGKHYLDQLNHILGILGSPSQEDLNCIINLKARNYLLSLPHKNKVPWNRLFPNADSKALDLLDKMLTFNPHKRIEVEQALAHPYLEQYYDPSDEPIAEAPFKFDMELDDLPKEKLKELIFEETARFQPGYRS
Glycogen synthase kinase-3 beta (Homo sapiens), sequence (P49841 whole entry, looked up): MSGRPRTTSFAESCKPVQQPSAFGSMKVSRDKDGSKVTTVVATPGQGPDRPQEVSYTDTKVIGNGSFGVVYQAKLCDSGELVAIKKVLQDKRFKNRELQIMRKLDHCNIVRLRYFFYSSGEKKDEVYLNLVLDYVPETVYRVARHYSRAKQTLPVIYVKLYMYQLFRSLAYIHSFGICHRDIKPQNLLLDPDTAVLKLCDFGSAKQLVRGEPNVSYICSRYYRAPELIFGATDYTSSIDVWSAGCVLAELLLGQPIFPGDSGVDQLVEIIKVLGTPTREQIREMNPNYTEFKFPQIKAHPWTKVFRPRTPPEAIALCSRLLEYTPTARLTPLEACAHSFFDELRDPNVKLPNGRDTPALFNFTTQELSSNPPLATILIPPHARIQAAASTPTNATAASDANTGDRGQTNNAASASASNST
Mitogen-activated protein kinase 9 (Homo sapiens), sequence (P45984 whole entry, looked up): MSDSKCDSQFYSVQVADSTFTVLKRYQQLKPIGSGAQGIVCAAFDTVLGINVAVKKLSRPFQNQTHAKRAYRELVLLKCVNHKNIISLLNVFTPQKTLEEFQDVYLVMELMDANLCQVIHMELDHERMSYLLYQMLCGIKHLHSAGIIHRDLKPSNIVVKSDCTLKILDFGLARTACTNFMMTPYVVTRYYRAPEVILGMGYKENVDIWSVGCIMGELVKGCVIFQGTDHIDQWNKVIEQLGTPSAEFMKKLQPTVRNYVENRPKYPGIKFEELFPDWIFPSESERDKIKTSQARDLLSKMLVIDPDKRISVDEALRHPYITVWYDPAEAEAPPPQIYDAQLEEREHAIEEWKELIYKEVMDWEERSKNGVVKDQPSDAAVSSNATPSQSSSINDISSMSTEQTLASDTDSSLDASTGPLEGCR

For the molecule `CCn1c(-c2nonc2N)nc2c(C#CC(C)(C)O)nc(OC[C@@H](N)c3ccccc3)cc21`, the inhibition (in general, the drop in the measured response relative to a control, in per cent) in [1] was 76%; in [2] it was 1.19%; in assay [3], 13.3%; in [4], 1.04%; in [5] it was 8.34%; in assay [6], -0.01%. Moreover, the inhibition is -0.83% in [7], -1.1% in assay [8], 3.38% in [9] and -3.17% in assay [10].
In the case of `COc1ccccc1Nc1ncc(-c2ccccc2)o1`, the inhibition was 2.74% in [1]; -3.68% in assay [2]; 0.57% in assay [3]; -0.52% in assay [4]; 0.15% in assay [5]; 4.12% in assay [6]. For the same molecule, the inhibition is 3.07% in assay [7], 5.93% in assay [8], 6.15% in assay [9] and 4.06% in assay [10].
Consider `c1cnn2ncc(-c3ccnc(Nc4ccc5c(c4)OCCO5)n3)c2c1`, for which the inhibition was found to be 91% in assay [1]; 86.2% in assay [2]; 93% in [3]; 42.3% in assay [4]; 79.8% in [5]; 12.8% in assay [6]. In addition, the inhibition in [7] worked out at 54.4%; in assay [8] it was 6.5%; in assay [9] it was 24%; in assay [10], 6.55%.
Turning to `COc1ccc(-c2coc3ncnc(N)c23)cc1`, the inhibition in [1] is 2.62%; in assay [2], -1.54%; in assay [3] it was 0.23%; in [4], -1.26%; in assay [5], 0.51%; in [6], 4.38%. Further, the inhibition in assay [7] was 5.45%; in assay [8], 4.53%; in [9], 6.4%; in [10], 5.16%.
Turning to `COc1ccc2cc(-c3c(-c4ccncc4)nc(-c4ccc([S+](C)[O-])cc4)n3C)ccc2c1` (stereo not given), the inhibition in [1] is 9.29%; in assay [2] it was -1.81%; in assay [3], 1.99%; in [4], 0.14%; in assay [5], -0.51%; in [6] it was 1.55%. Moreover, the inhibition is 4.27% in assay [7], 1.94% in assay [8], 2.54% in assay [9] and 4.68% in assay [10].
Consider `Cc1ccc(NC(=O)c2ccnc(N3CCCC3)c2)cc1-c1ccc(C(=O)NCC2CC2)cc1`, for which the inhibition in assay [1] was 3.68%; in assay [2], -4.3%; in assay [3], -2.16%; in assay [4], -1.31%; in assay [5] it was 2.09%; in assay [6], 2.66%. In addition, the inhibition in [7] came out at 6.82%; in assay [8] it was 4.25%; in assay [9], 6.09%; in assay [10], 2.96%.
As to `Nc1nc(-c2ccccn2)c(-c2ccc3ncccc3n2)s1`, the inhibition in assay [1] came out at 8.29%; in assay [2], 4.06%; in assay [3], 10.3%; in assay [4], 3.92%; in [5] it was 10.1%; in assay [6] it was 2.16%. For the same molecule, the inhibition in [7] turned out to be 2.28%; in assay [8] it was 1.86%; in assay [9], 2.54%; in assay [10], 1.83%.
As to `CCCN1CCC(Oc2cc(Nc3nc(Nc4cccc(F)c4C(N)=O)c4cc[nH]c4n3)c(OC)cc2Cl)CC1`, the inhibition in [1] is 9.38%; in assay [2], 2.76%; in [3], 18.8%; in [4], 3.27%; in [5], 24.8%; in assay [6] it was 1.29%. The inhibition in assay [7] was found to be 2.98%; in [8], 0.93%; in assay [9] it was 17.9%; in [10], 0.36%.
As to `CC(C)=Cc1cccc2c1/C(=N/Nc1ccc(S(N)(=O)=O)cc1)C(=O)N2`, the inhibition in [1] was 44%; in assay [2], 2.49%; in [3], 10.8%; in [4], 1.38%; in assay [5] it was 6.2%; in assay [6], -0.73%. Also, the inhibition in [7] is 6.66%; in [8], -0.23%; in assay [9], 0.78%; in assay [10], 0.6%.
For the molecule `CNC(=O)c1cncc(/C=C/c2c(Cl)cccc2Cl)c1`, the inhibition is 1.92% in assay [1]; -2.63% in assay [2]; 4.11% in assay [3]; 1.25% in [4]; 7.87% in [5]; 4.08% in assay [6]. Also, the inhibition amounted to 10.1% in assay [7], 5% in assay [8], 4.6% in assay [9] and 5.34% in [10].
As to `CCn1c(-c2nonc2N)nc2ccncc21`, the inhibition in assay [1] is 5.32%; in [2], -3.19%; in assay [3], 0.47%; in assay [4] it was -0.89%; in assay [5], -0.65%; in assay [6] it was 3.39%. For the same molecule, the inhibition in assay [7] was 2.53%; in [8], 13.4%; in [9], 1.62%; in assay [10], 2.94%.
On to `[O-][S+]1CCN(Cc2ccc(-c3ccc4ncnc(Nc5ccc(OCc6ccccc6)c(F)c5)c4c3)o2)CC1`, for which the inhibition in [1] was 1.56%; in assay [2] it was -3.01%; in assay [3], 2.83%; in [4] it was 1.06%; in assay [5], 5.51%; in [6], 4.53%. In addition, the inhibition in assay [7] worked out at 4.55%; in [8] it was 0.52%; in [9], 2.92%; in assay [10] it was 1.89%.
Turning to `Fc1cccc(COc2ccc(Nc3ncnc4sc(-c5cccs5)cc34)cc2Cl)c1`, the inhibition is 5.88% in assay [1]; -5.41% in assay [2]; 2.04% in assay [3]; 0.33% in assay [4]; 1.31% in [5]; 0.62% in assay [6]. The inhibition in assay [7] is 1.01%; in assay [8] it was 2.17%; in assay [9], 1.6%; in [10] it was 1.1%.
With `CCn1c(-c2nonc2N)nc2c(N3CCCC3)nccc21`, the inhibition was 3.59% in [1]; -0.15% in [2]; 6.29% in [3]; -0.26% in assay [4]; 2.71% in assay [5]; -4.08% in assay [6]. The inhibition in assay [7] was -4.92%; in assay [8], -2.76%; in assay [9], -3.21%; in assay [10], 0.68%.
As to `CC1=C(C(=O)Nc2ccc3[nH]ncc3c2)C(c2ccc(Cl)c(Cl)c2)CC(=O)N1` (stereo not given), the inhibition in assay [1] was 4.85%; in assay [2], 0.46%; in assay [3] it was -2.51%; in [4], 1%; in assay [5], 4.37%; in [6], 1.22%. The inhibition was 2.79% in assay [7], 3.85% in [8], 27.4% in assay [9] and 2.47% in [10].
Regarding `Fc1cccc(COc2ccc(Nc3ncnc4cc(-c5ccc[nH]5)sc34)cc2Cl)c1`, the inhibition was 1.92% in [1]; -5.52% in assay [2]; -2.5% in assay [3]; -1.95% in [4]; 2.7% in assay [5]; 2.73% in assay [6]. Besides, the inhibition in [7] is 3.15%; in [8], 3.5%; in assay [9] it was 4.2%; in [10], 0.89%.
Turning to `CCc1cccc(NC(=O)Nc2ccc(Oc3ccc4nc(NC(=O)OC)[nH]c4c3)cc2)c1`, the inhibition in assay [1] worked out at 6.49%; in assay [2], 1.47%; in [3], 4.9%; in assay [4], 7.33%; in assay [5], 13.9%; in assay [6], 2.67%. Also, the inhibition turned out to be 1.01% in [7], 2.12% in assay [8], 0.03% in assay [9] and 2.25% in [10].
For `NC(=O)c1ccc(-c2nc(-c3ccccn3)c(-c3ccc4c(c3)OCO4)[nH]2)cc1`, the inhibition in assay [1] is 6.9%; in [2], -0.15%; in assay [3], 2.8%; in assay [4], 1.68%; in assay [5], 1.67%; in assay [6], 1.97%. In addition, the inhibition in assay [7] turned out to be 5.34%; in [8], 2.52%; in assay [9], 1.22%; in [10] it was 1.34%.
Turning to `COc1cccc(-n2ncc3c(N/N=C/c4cccc(F)c4)ncnc32)c1`, the inhibition was 72.7% in assay [1]; -2.11% in assay [2]; 20.6% in assay [3]; 0.87% in assay [4]; 21.3% in assay [5]; 1.23% in [6]. Besides, the inhibition worked out at 4.69% in [7], 1.94% in [8], 3.29% in assay [9] and 1.61% in assay [10].

The record behind these values is ChEMBL document CHEMBL1961873, “Compounds: GSK PKIS; Assays: Nanosyn kinase panel” (2012).
